According to PubChem BioAssay (Tox21):
Results filed as inconclusive are left out. The source made the active and inactive calls. Unless noted, calls come from the whole dose curve.

Tests used:
[1] = Nuclear factor erythroid 2-related factor 2/antioxidant responsive element (Nrf2/ARE) small molecule agonists: qHTS cell viability counter screen in human keratinocytes (AID 1919968; active = well fitted curve in the direction sought with a large enough effect in the repeat runs; an effect the other way counts as inactive or inconclusive; note: nearly all actives have a fitted effect of over 55% in size; note: potency is the fitted concentration of half-maximal effect)
How it was run: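 Parallel cytotoxicity read: KeratinoSens HaCaT cells, compound treatment 23 h, viability by CellTiter-Fluor fluorescence 1 h post-reagent.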

[2] = Nuclear factor erythroid 2-related factor 2/antioxidant responsive element (Nrf2/ARE) small molecule agonists: luciferase reporter gene qHTS assay in human keratinocytes (AID 1919969); note: nearly all actives have a fitted effect of over 35% in size; note: potency is the fitted concentration of half-maximal effect
[3] = molecular target: Gonadotropin-releasing hormone receptor (Homo sapiens) (UniProt P30968); assay: Human gonadotropin-releasing hormone receptor (GnRHR) small molecule agonists, calcium flux assay in GnRHR-HEK293 cells (AID 1920063); note: nearly all actives have a fitted effect of over 35% in size; note: potency is the fitted concentration of half-maximal effect
How it was run: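 Calcium flux, agonist mode, human GnRHR stably integrated in HEK293; dye 1 h at 37 C before compound; Ex/Em=480/540 kinetic read, 3 min; 15 concentrations, triplicate.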

[4] = molecular target: KiSS-1 receptor (Homo sapiens) (UniProt Q969F8); assay: Human kisspeptin (KISS1R) small molecule agonists, calcium flux assay in KISS1R-HEK293 cells (AID 1920064; active = well fitted curve in the direction sought with a large enough effect in the repeat runs; an effect the other way counts as inactive or inconclusive)
How it was run: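 Triplicate 15-concentration series were applied to dye-loaded human KISS1R HEK293 cells, and agonist-evoked calcium fluorescence was captured for 3 min.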

[5] = G protein-coupled receptor (GPCR) small molecule agonists, calcium flux assay: HEK293 wild type cell line counter screen (AID 1920065)
How it was run: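 Non-specific calcium responders were flagged by adding DMSO-dissolved compounds to dye-loaded cells and reading 480/540 nm fluorescence each second for 3 min; ATP served as positive control.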

[6] = p53 small molecule agonists, cell-based qHTS assay with human liver microsomes (AID 1963577);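 note: p53 response element beta-lactamase reporter cells with liver microsomes plus NADPH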
How it was run: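 Reporter activation was measured by LiveBLAzer fluorescence intensity in p53RE-bla cells, which had been exposed to compounds for 16 h at 37 C alongside 0.5 mg/mL human liver microsomes and 0.5 mg/mL NADPH (final concentrations).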

[7] = p53 small molecule agonists, cell-based qHTS assay with rat liver microsomes (AID 1963578)
How it was run: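 Compound in DMSO added to p53RE-bla cells 5 h post-plating; rat microsomes/NADPH 0.5 mg/mL final; 16 h, 37 C; LiveBLAzer 2 h RT.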

[8] = p53 small molecule agonists, cell-based qHTS assay with human liver microsomes: qHTS cell viability counter screen (AID 1963579); note: nearly all actives have a fitted effect of over 45% in size
How it was run: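 HLM-supplemented (0.5 mg/mL final) and NADPH-supplemented (0.5 mg/mL final) p53RE-bla cultures, 4,000 cells per well, were dosed with compounds in DMSO for 16 h at 37 C; luminescent ATP detection (CellTiter-Glo, 30 min, room temperature) quantified surviving cells.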

[9] = p53 small molecule agonists, cell-based qHTS assay: qHTS cell viability counter screen (AID 1963581); note: nearly all actives have a fitted effect of over 45% in size; note: potency is the fitted concentration of half-maximal effect
How it was run: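 Multiplexed with the reporter read, a CellTiter-Glo step (30 min, room temperature) gauges ATP-based viability of HCT-116 p53RE-bla cells after 16 h compound incubation at 37 C.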

[10] = molecular target: 5-hydroxytryptamine receptor 2A (Homo sapiens) (UniProt P28223); assay: 5-hydroxytryptamine receptor 2A (HTR2A) small molecule antagonists, cell-based qHTS assay (AID 1963586); note: nearly all actives have a fitted effect of over 45% in size; note: potency is the fitted concentration of half-maximal effect
How it was run: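 CHO cells stably expressing human HTR2A were plated for 18 h at 37 C, then loaded with calcium dye for 1 h. Compounds were preincubated 5 min at room temperature before DOI (4 nM solution) was added. Kinetic fluorescence was read for 3 min.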

[11] = molecular target: 5-hydroxytryptamine receptor 2A (Homo sapiens) (UniProt P28223); assay: 5-hydroxytryptamine receptor 2A (HTR2A) small molecule agonists, cell-based qHTS assay (AID 1963587); note: nearly all actives have a fitted effect of over 30% in size; note: potency is the fitted concentration of half-maximal effect
How it was run: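 Kinetic calcium-flux fluorescence (2 min, 1 sec intervals) after compound addition in agonist mode. HTR2A-CHO cells were cultured 18 h, then dye-loaded 1 h at 37 C.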

[12] = molecular target: Muscarinic acetylcholine receptor M1 (Homo sapiens) (UniProt P11229); assay: Cholinergic receptor muscarinic 1 (CHRM1) small molecule agonists, cell-based qHTS assay (AID 1963589); note: nearly all actives have a fitted effect of over 35% in size
How it was run: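 qHTS, 15-point titration, 3 independent runs: compounds pin-transferred onto dye-loaded CHRM1-CHO cells (human M1), calcium fluorescence followed every second to detect agonism.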

[13] = molecular target: Beta-2 adrenergic receptor (Homo sapiens) (UniProt P07550); assay: Adrenergic beta2 receptor (ADRB2) small molecule antagonists, cell-based qHTS assay (AID 1963592); note: nearly all actives have a fitted effect of over 50% in size; note: potency is the fitted concentration of half-maximal effect
How it was run: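 Assay format: CHO-ADRB2 cells, 18-20hr seeding at 37C/5% CO2, then compound plus 1nM isoproterenol agonist mix for 0.5hr RT. Homogeneous time-resolved fluorescence cAMP detection after 1hr, expressed as 665/615 nm ratio.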

[14] = molecular target: D(2) dopamine receptor (Homo sapiens) (UniProt P14416); assay: Dopamine D2 receptor (DRD2) small molecule agonists, cell-based qHTS assay (AID 1963594); note: nearly all actives have a fitted effect of over 35% in size
How it was run: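 cAMP accumulation in DRD2-HEK293 cells measured by HTRF after 1 h detection; compounds added 10 min before NKH477 (200nM […]) forskolin-analogue stimulation, 30 min at room temperature, with Ro20-1724 present at 0.1 mM final.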

[15] = molecular target: D(2) dopamine receptor (Homo sapiens) (UniProt P14416); assay: Dopamine D2 receptor (DRD2) small molecule antagonists, cell-based qHTS assay (AID 1963595; active = well fitted inhibition curve with a large enough effect in the signal ratio in the repeat runs, with a control signal flat; the % refers to the signal ratio)
How it was run: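 Antagonist mode in DRD2-HEK293 cells: after compound addition with 0.1 mM Ro20-1724, cells received quinpirole (12 nM) and NKH477 (200 nM) for 30 min at room temperature; HTRF cAMP read after 1 h detection.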

[16] = p53 small molecule agonists, cell-based qHTS assay (AID 1963582; active = well fitted activation curve with a large enough effect in the signal ratio in the repeat runs, not every such curve was filed as active; the % refers to the signal ratio)
How it was run: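 Beta-lactamase reporter cells (p53RE-bla) treated with compounds for 16 h at 37 C; FRET substrate, 2 h, room temperature; fluorescence intensity.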

[17] = cAMP Responsive Elements (CRE) small molecule agonists, cell-based qHTS assay (AID 1963590)
How it was run: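 Quantitative HTS for CRE agonists: HEK 293T CRE-bla cells, overnight plating, 3 h compound incubation at 37 C/5% CO2, then 2 h room-temperature LiveBLAzer B/G FRET substrate loading.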

[18] = molecular target: Beta-2 adrenergic receptor (Homo sapiens) (UniProt P07550); assay: Adrenergic beta2 receptor (ADRB2) small molecule agonists, cell-based qHTS assay (AID 1963593);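 note: CHO cells stably overexpressing human ADRB2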
How it was run: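 CHO cells stably over-expressing ADRB2 were plated overnight at 37C, then dosed with compounds plus a stimulation mix containing 100uM IBMX and 25uM Ro-20-1724 for 0.5hr at room temperature. cAMP was measured by HTRF competition, 1hr.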

[19] = molecular target: Muscarinic acetylcholine receptor M1 (Homo sapiens) (UniProt P11229); assay: Cholinergic receptor muscarinic 1 (CHRM1) small molecule antagonists, cell-based qHTS assay (AID 1963588); note: nearly all actives have a fitted effect of over 40% in size; note: potency is the fitted concentration of half-maximal effect
How it was run: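 Compounds were tested at 15 concentrations in three independent runs. Dye-loaded CHRM1-CHO cells were exposed 5 min at room temperature before stimulation by acetylcholine added at 50nM. Intracellular calcium was read kinetically on FDSS for 3 min.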

[20] = cAMP Responsive Elements (CRE) small molecule antagonists, cell-based qHTS assay (AID 1963591; active = well fitted inhibition curve with a large enough effect in the signal ratio in the repeat runs, not every such curve was filed as active; the % refers to the signal ratio)
How it was run: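 Fluorescence intensity from cleaved LiveBLAzer B/G substrate (2 h, room temperature) quantified CRE-bla activity in HEK 293T cells exposed 3 h to compound with 0.25 uM final NKH477.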

Measured: Potency

Sequence of Gonadotropin-releasing hormone receptor (Homo sapiens) (P30968 whole entry, looked up): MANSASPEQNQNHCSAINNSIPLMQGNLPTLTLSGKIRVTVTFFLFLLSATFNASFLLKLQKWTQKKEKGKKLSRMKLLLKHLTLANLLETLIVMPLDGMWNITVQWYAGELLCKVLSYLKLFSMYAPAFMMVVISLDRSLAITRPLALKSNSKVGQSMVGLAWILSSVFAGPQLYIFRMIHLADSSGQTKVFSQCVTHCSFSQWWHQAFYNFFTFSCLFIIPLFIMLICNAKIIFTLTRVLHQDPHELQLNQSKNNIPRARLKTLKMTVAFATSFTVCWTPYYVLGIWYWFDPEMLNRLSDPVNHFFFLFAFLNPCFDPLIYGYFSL
Sequence of KiSS-1 receptor (Homo sapiens) (Q969F8 whole entry, looked up): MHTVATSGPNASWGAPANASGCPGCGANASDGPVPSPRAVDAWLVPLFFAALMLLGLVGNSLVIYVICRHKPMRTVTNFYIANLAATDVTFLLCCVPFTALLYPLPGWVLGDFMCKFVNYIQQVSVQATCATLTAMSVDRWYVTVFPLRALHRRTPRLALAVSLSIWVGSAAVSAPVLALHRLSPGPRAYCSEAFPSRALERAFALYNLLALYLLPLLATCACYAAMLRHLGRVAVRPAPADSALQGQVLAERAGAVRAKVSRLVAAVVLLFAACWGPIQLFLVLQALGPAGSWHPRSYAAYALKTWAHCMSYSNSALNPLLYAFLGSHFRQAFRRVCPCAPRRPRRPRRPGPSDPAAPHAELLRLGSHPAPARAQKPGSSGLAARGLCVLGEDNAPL
Sequence of D(2) dopamine receptor (Homo sapiens) (P14416 whole entry, looked up): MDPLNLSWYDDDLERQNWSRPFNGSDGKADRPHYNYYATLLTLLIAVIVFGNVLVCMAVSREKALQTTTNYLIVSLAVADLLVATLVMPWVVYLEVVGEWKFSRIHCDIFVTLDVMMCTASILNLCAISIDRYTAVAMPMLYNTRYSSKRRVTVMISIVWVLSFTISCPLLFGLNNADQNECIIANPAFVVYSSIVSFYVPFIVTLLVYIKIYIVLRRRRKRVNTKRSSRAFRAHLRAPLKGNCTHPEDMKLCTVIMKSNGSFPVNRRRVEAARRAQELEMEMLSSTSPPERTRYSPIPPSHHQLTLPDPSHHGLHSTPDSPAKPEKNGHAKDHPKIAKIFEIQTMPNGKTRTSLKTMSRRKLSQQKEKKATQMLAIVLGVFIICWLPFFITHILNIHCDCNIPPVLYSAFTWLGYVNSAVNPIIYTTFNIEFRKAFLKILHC
Sequence of Muscarinic acetylcholine receptor M1 (Homo sapiens) (P11229 whole entry, looked up): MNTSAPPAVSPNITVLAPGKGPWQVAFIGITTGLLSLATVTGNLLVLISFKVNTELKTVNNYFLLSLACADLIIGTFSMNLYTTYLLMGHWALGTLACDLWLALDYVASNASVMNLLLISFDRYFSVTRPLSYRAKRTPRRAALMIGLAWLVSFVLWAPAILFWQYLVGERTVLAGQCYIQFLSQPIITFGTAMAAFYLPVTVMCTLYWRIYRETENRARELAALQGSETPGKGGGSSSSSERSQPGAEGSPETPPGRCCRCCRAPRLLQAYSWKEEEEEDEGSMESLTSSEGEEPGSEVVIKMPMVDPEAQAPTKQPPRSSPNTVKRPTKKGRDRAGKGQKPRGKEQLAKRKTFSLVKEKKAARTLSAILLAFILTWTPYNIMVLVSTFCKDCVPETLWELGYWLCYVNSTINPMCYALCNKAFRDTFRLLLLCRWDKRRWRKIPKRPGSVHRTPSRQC
Sequence of Beta-2 adrenergic receptor (Homo sapiens) (P07550 whole entry, looked up): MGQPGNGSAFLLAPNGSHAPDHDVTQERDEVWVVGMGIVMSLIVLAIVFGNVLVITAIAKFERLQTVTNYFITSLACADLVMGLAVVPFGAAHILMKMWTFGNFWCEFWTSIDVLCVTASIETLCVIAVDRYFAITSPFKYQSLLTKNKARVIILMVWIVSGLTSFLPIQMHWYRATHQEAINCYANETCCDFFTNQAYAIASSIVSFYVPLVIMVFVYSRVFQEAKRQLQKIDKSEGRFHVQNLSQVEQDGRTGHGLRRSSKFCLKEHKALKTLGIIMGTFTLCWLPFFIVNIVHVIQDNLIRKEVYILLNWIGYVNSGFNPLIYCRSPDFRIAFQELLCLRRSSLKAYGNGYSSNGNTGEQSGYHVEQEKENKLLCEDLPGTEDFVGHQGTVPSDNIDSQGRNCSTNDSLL
Sequence of 5-hydroxytryptamine receptor 2A (Homo sapiens) (P28223 whole entry, looked up): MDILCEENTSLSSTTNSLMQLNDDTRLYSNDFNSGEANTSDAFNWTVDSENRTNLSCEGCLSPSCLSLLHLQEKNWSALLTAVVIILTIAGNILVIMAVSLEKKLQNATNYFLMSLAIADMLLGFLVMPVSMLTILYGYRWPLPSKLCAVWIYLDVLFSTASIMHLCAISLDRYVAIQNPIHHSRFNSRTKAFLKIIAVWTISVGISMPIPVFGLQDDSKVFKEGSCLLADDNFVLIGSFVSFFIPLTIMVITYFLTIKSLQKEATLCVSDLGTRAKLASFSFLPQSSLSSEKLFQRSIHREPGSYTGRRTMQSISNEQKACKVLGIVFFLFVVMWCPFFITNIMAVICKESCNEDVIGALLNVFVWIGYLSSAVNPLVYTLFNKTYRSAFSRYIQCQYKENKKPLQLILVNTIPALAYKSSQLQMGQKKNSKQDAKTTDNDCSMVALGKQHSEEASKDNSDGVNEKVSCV

COc1ccccc1NC(=O)c1cc2ccccc2cc1O
active: [2] 61.1 µM | [10] 21.1 µM | [13] 54.5 µM
not listed: [16] | [17] | [18] | [19] | [20]
inactive: all other assays above

COc1cc2c3cc1Oc1cc(ccc1O)C[C@@H]1c4c(cc(OC)c(O)c4Oc4ccc(cc4)C[C@@H]3N(C)CC2)CC[N+]1(C)C
not listed: [10] | [11] | [12] | [13] | [19] | [20]
inactive: all other assays above

C[Si](NC1CCCCC1)(NC1CCCCC1)NC1CCCCC1
not listed: [15] | [16] | [17] | [20]
inactive: all other assays above

CC(=O)NC(=O)c1ccccc1O
not listed: [11] | [14] | [18]
inactive: all other assays above

CC1=CCC2C(C1)C2(C)C (stereo unspecified)
active: [13] 27.3 µM
not listed: [14] | [16] | [18]
inactive: all other assays above

COCCOCC(OC)OC
not listed: [10] | [14] | [15] | [18] | [20]
inactive: all other assays above

CCCCCN=C(N)N/N=C/c1c[nH]c2ccc(OC)cc12
inactive: [2] | [3] | [4] | [5] | [6] | [7] | [8] | [19] | [12]
active: [1] 6.68 µM | [9] 15.8 µM | [10] 0.0326 µM | [11] 0.0107 µM

N=C1C=CC(=C(c2ccc(N)cc2)c2ccc(N)cc2)C=C1
inactive: [3] | [4] | [5] | [6] | [7] | [8] | [9]
active: [1] 27.3 µM | [2] 61.1 µM | [10] 8.4 µM

CC(C)(C)N
not listed: [15] | [16] | [19]
inactive: all other assays above

O=C(CS)Nc1ccccc1
active: [2] 29.8 µM
not listed: [10] | [15] | [18]
inactive: all other assays above

C[C@@H]1C[C@H]2[C@@H]3CCC4=CC(=O)C=C[C@]4(C)[C@@]3(F)[C@@H](O)C[C@]2(C)[C@@]1(O)C(=O)COP(=O)(O)O
not listed: [10] | [11] | [12] | [17] | [19]
inactive: all other assays above

COC(=O)N/N=C/c1c[n+]([O-])c2ccccc2[n+]1[O-]
active: [3] 19 µM | [11] 15.1 µM
not listed: [10] | [14] | [20]
inactive: all other assays above

C=C1C[C@@]23CC[C@H]4[C@@](C)(CCC[C@@]4(C)C(=O)O[C@@H]4O[C@H](CO)[C@@H](O)[C@H](O)[C@H]4O)[C@@H]2CC[C@]1(O[C@@H]1O[C@H](CO)[C@@H](O)[C@H](O[C@@H]2O[C@H](CO)[C@@H](O)[C@H](O)[C@H]2O)[C@H]1O[C@@H]1O[C@H](CO)[C@@H](O)[C@H](O)[C@H]1O)C3
not listed: [10] | [18]
inactive: all other assays above

O=P(O)(O)Oc1ccccc1
not listed: [10] | [14] | [17] | [18]
inactive: all other assays above

CC1=C2[C@@H]([C@H](C)CC[C@H]2/C=C(\C)C(=O)O)[C@H](O)C1
active: [19] 0.0026 µM
not listed: [11] | [17] | [18]
inactive: all other assays above

CCCCOc1cc(C(=O)NCCN(CC)CC)c2ccccc2n1
not listed: [10] | [11] | [17]
inactive: all other assays above
